Test systems include SR leukemia; RPMI-8226 leukemia; OVCAR-8 ovarian; OVCAR-5 ovarian; OVCAR-4 ovarian; SK-OV-3 ovarian; IGROV1 ovarian; OVCAR-3 ovarian; HS 578T breast; NCI/ADR-RES ovarian.
Assay in all cases: NCI-60 one-dose screen, 48 h (100 = growth as untreated, 0 = no growth, -100 = all killed)
Conditions in all cases: 10 µM unless noted

The panel holds about 83,000 compounds, 20% with a hit somewhere; the sample as a whole holds those more often.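 Plates (96-well) were seeded with cells, treated with compound at one concentration, and incubated for 48 hours before percent growth was determined.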 Unmarked numbers belong to inactive results. Active and inactive are the calls of the source. How the source made its calls: active means growth percent below 10; inactive means the rest.

Consider `CCN(C)S(=O)(=O)Nc1cccc(Nc2ncnc3cc(NC(=O)CCl)ccc23)c1Cl`, for which the growth in the test on SR leukemia is 6.73% (active); with RPMI-8226 leukemia it was -6.79% (active); with OVCAR-8 ovarian, 2.03% (active); in the test with OVCAR-5 ovarian it was -17.5% (active); in the test with OVCAR-4 ovarian it was 14.9%; with SK-OV-3 ovarian, 23.4%. Besides, the growth is -7.09% (active) in the test with IGROV1 ovarian, -65.1% (active) in the test with OVCAR-3 ovarian, 13.4% in the test with HS 578T breast and 59.3% in the test on NCI/ADR-RES ovarian.

As to `Nc1cnc(C(=O)NNc2nc3cc(F)ccc3n3cccc23)cn1`, the growth is 25.5% with SR leukemia; 52.6% in the test with RPMI-8226 leukemia; 27.6% with OVCAR-8 ovarian; 56.6% with OVCAR-5 ovarian; 31.3% in the test on OVCAR-4 ovarian; 37.9% with SK-OV-3 ovarian. Besides, the growth with IGROV1 ovarian is 26%; in the test with OVCAR-3 ovarian, 20.9%; with HS 578T breast, 80.4%; in the test on NCI/ADR-RES ovarian it was 16.2%.

For the compound `CN1CCN(C(=O)c2ccc(NC(=O)c3cc4c(nn3)NCCN4Cc3cc(Cl)ccc3Cl)cc2)CC1`, the growth in the test with SR leukemia is 0.181% (active); in the test on RPMI-8226 leukemia, 65.3%; in the test on OVCAR-8 ovarian it was 91.1%; with OVCAR-5 ovarian, 56.4%; in the test with OVCAR-4 ovarian, 72.8%; in the test on SK-OV-3 ovarian, 88.4%. The growth is 81.3% with IGROV1 ovarian, 89.8% in the test on OVCAR-3 ovarian, 76.9% in the test on HS 578T breast and 95.7% in the test on NCI/ADR-RES ovarian.

As for `Nc1nc(N)c(-c2ccc(Cl)c(Cl)c2)c(CBr)n1`, the growth is 62.1% in the test on SR leukemia; 80.2% in the test on RPMI-8226 leukemia; 75.6% with OVCAR-8 ovarian; 55.3% in the test on OVCAR-5 ovarian; 107% in the test with OVCAR-4 ovarian; 99% in the test on SK-OV-3 ovarian. Moreover, the growth in the test on IGROV1 ovarian was 47.5%; with OVCAR-3 ovarian it was 106%; in the test with HS 578T breast, 91.9%; in the test on NCI/ADR-RES ovarian it was 58.2%.

On to `COC(=O)c1c2c(c(C)[n+]([O-])c1C)C(=O)C(NCc1cccc(OC)c1)=CC2=O`, for which the growth was 17.6% with SR leukemia; 33.1% with RPMI-8226 leukemia; -4.96% (active) in the test on OVCAR-8 ovarian; 67.6% in the test on OVCAR-5 ovarian; -28.6% (active) with OVCAR-4 ovarian; 89.6% in the test with SK-OV-3 ovarian. Also, the growth was 12.3% in the test with IGROV1 ovarian, -12.1% (active) in the test on OVCAR-3 ovarian, 82.7% in the test on HS 578T breast and 8.5% (active) in the test on NCI/ADR-RES ovarian.

With `COC(=O)CC[C@@H]1O[C@@H](c2cccc(C(F)(F)F)c2)[C@@H](O)[C@H]1O`, the growth was 97.1% with SR leukemia; 109% in the test with RPMI-8226 leukemia; 110% in the test with OVCAR-8 ovarian; 97.1% in the test on OVCAR-5 ovarian; 105% with OVCAR-4 ovarian; 97.8% in the test on SK-OV-3 ovarian. Also, the growth in the test on IGROV1 ovarian is 112%; with OVCAR-3 ovarian, 99.4%; in the test on HS 578T breast it was 93.8%; with NCI/ADR-RES ovarian it was 108%.

For the compound `O=C(CSC(=S)n1cnnc1)NC(=O)c1ccccc1`, the growth with SR leukemia is 85.3%; in the test on RPMI-8226 leukemia it was 100%; with OVCAR-8 ovarian it was 115%; with OVCAR-5 ovarian, 100%; with OVCAR-4 ovarian it was 100%; in the test on SK-OV-3 ovarian, 105%. Moreover, the growth is 108% in the test with IGROV1 ovarian, 96.7% in the test with OVCAR-3 ovarian, 103% in the test with HS 578T breast and 99.7% with NCI/ADR-RES ovarian.

As for `C=CCn1c(SCC(=O)Nc2ccc(C(=O)/C=C/c3ccc(Cl)cc3)cc2)nnc1-c1ccc(Br)cc1`, the growth in the test on SR leukemia was 70.7%; with RPMI-8226 leukemia, -28.1% (active); with OVCAR-8 ovarian it was 57.6%; in the test with OVCAR-5 ovarian, 98%; in the test with OVCAR-4 ovarian it was 57.6%; in the test on SK-OV-3 ovarian, 138%. For the same compound, the growth with IGROV1 ovarian is 87.2%; in the test with OVCAR-3 ovarian it was 85.5%; in the test with HS 578T breast, 71.9%; in the test on NCI/ADR-RES ovarian, 74.7%.

Turning to `CCOC(=O)c1ccc(NC(=O)c2nc(-c3cc(OC)c(OC)c(OC)c3)n(-c3ccc(Cl)cc3)n2)cc1`, the growth is 92.7% in the test with SR leukemia; 82.1% with RPMI-8226 leukemia; 91.5% with OVCAR-8 ovarian; 101% in the test on OVCAR-5 ovarian; 95.4% in the test on OVCAR-4 ovarian; 94.3% in the test on SK-OV-3 ovarian. In addition, the growth was 88.9% with IGROV1 ovarian, 99.7% in the test with OVCAR-3 ovarian, 74.5% with HS 578T breast and 90.8% in the test with NCI/ADR-RES ovarian.

For `c1cc2c(ccc3[nH]c(-c4ccc5[nH]ncc5c4)c4c(c32)CCCC4)n1`, the growth in the test with SR leukemia is -7.05% (active); in the test with RPMI-8226 leukemia it was 45.8%; in the test with OVCAR-8 ovarian, 64.4%; with OVCAR-5 ovarian, 80.4%; in the test on OVCAR-4 ovarian, 80.7%; with SK-OV-3 ovarian it was 63.4%. Moreover, the growth is 67.6% in the test on IGROV1 ovarian, 72.5% in the test on OVCAR-3 ovarian, 75.7% in the test on HS 578T breast and 83.2% in the test with NCI/ADR-RES ovarian.

For the compound `COc1cc2nc3cc([N+](=O)[O-])ccc3c(NCCNCC(C)O)c2cc1OC` (stereo not given), the growth in the test with SR leukemia was -17.9% (active); in the test on RPMI-8226 leukemia, -13% (active); in the test on OVCAR-8 ovarian, -8.18% (active); in the test with OVCAR-5 ovarian, 5.11% (active); in the test with OVCAR-4 ovarian it was -32.4% (active); in the test on SK-OV-3 ovarian, 20.8%. Besides, the growth in the test on IGROV1 ovarian was -16.5% (active); in the test on OVCAR-3 ovarian, -35.9% (active); in the test with HS 578T breast, -1.12% (active); in the test on NCI/ADR-RES ovarian, 75.1%.

Take `CC(C)(Sc1cc(C(C)(C)C)c(OC(=O)CCCC(=O)O)c(C(C)(C)C)c1)Sc1cc(C(C)(C)C)c(OC(=O)CCCC(=O)O)c(C(C)(C)C)c1`: the growth was 61.6% in the test on SR leukemia; 21.9% in the test on RPMI-8226 leukemia; 36% with OVCAR-8 ovarian; 76.2% in the test on OVCAR-5 ovarian; 79.6% in the test on OVCAR-4 ovarian; 91.5% in the test with SK-OV-3 ovarian. Besides, the growth is 36.6% in the test with IGROV1 ovarian, 21.1% with OVCAR-3 ovarian, 57% in the test with HS 578T breast and 70% in the test with NCI/ADR-RES ovarian.

With `Oc1c(I)cc(I)cc1CNCCN(Cc1ccccn1)Cc1ccccn1`, the growth is -9.62% (active) in the test on SR leukemia; -12.3% (active) in the test with RPMI-8226 leukemia; -19.7% (active) with OVCAR-8 ovarian; -24.3% (active) in the test on OVCAR-5 ovarian; -48.5% (active) with OVCAR-4 ovarian; -74.7% (active) in the test with SK-OV-3 ovarian. The growth is -66.3% (active) in the test on IGROV1 ovarian, -59.7% (active) in the test on OVCAR-3 ovarian, -11.3% (active) in the test with HS 578T breast and -18.4% (active) in the test on NCI/ADR-RES ovarian.

The record behind these values is PubChem BioAssay (NCI).
